Source: PubChem (several laboratories)
SKKanGAS inh: S. pyogenes SKKanGAS growth inhibitors in kanamycin, primary screen, streptokinase expression inhibitor project, SKKanGAS strain, BacTiter-Glo luminescence; inhibition, % at 7.5 µM; AID 1662, 2009; actives 1.3% (n = 300,000); 6 h;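 active means mean replicate score, as percent of positive control median, at least 50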;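 further: strain carries kanamycin resistance gene driven by streptokinase promoter and grows in 40 µg/ml kanamycin; loss of luminescence reflects streptokinase promoter inhibition or plain growth inhibition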
tim23-1 inh: growth inhibitors of tim23-1 mutant yeast, primary screen, luminescence, uHTS. S. cerevisiae tim23-1 growth, BacTiter-Glo luminescence, 24 h. inhibition, % at 20 µM. actives 1.3% (n = 330,000). AID 463212, 2010;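 active means growth inhibition of the mutant yeast at or above 50%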;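 further: temperature-sensitive mutant grown at 25 °C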
tim10-1 inh: growth inhibitors of tim10-1 mutant yeast, primary screen, luminescence, uHTS; S. cerevisiae tim10-1 ts strain growth, BacTiter-Glo, 24 h; inhibition, % at 20 µM; actives 2.2% (n = 330,000); AID 463190, 2010;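 active means inhibition of at least 40%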;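 further: mutant grown at 25 °C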
PfHsp90 set2: growth inhibition of PfHsp90-expressing yeast, primary screen, antimalarial PfHsp90 inhibitor project, S. cerevisiae, BacTiter-Glo luminescence, single point, set 2. actives 0.32% (n = 310,000). BacTiter-Glo ATP, 48 h; yeast lacking PDR1 and PDR3 efflux regulators. inhibition, % at 9.4 µM;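 active means every replicate shows inhibition above about 80%, whatever the replicate mean, limit read from the data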
TIM10 inh: growth inhibitors of isogenic TIM10 control yeast, primary screen, counter-screen for tim10-1 yeast inhibitor project, luminescence, uHTS; S. cerevisiae TIM10 strain growth, BacTiter-Glo luminescence, 24 h; inhibition, % at 10 µM; actives 1.4% (n = 330,000); AID 463195, 2010;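 active means inhibition of 40% or more at the single tested concentration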;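 further: wild-type TIM10 isogenic control strain grown at permissive 25 °C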
NALP3 yeast inh: NALP3 inflammasome inhibitors in reconstituted yeast, primary screen, luminescence, uHTS; Yeast reconstituted NLRP3/ASC/caspase-1, beta-gal luminescence, 24 h; inhibition, % at 10 µM; actives 0.39% (n = 330,000); AID 2825, 2010;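 active means inhibition of 50% or more; inactive means inhibition below 50%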
NALP3 yeast conf: NALP3 inhibitors retested in yeast, confirmation, luminescence, single concentration; shares compounds with NALP3 yeast inh; yeast expressing human NALP3; inhibition, % at 10 µM; actives 81% (n = 1,300); AID 435006, 2010; in the data active means inhibition above about 48%
Casp1-ASC yeast: CASP1-PYCARD signaling inhibition in yeast, confirmatory test, counterassay for NLRP3 inhibitor program, one-dose | inhibition, % at 10 µM | yeast expressing Caspase-1-ASC, luminescence counter screen | AID 488784, 2010 | actives 66% (n = 1,000) | shares compounds with NALP3 yeast inh
NALP3 yeast rt: NALP3 inhibitors in yeast, repeat test, confirmation, luminescence, single concentration, retest | shares compounds with NALP3 yeast inh | yeast expressing human NALP3, luminescence read-out | inhibition, % at 10 µM | actives 53% (n = 1,000)
tim10-1 conf: growth inhibitors of tim10-1 mutant yeast, confirmation, single concentration, luminescence, S. cerevisiae | shares compounds with tim10-1 inh | inhibition, % at 20 µM | AID 463213, 2010 | S. cerevisiae tim10-1 ts strain growth, BacTiter-Glo, 24 h | actives 56% (n = 7,400);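 active means inhibition of yeast growth at or above a set limit in either of two repeat tests at 20 µM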;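 further: tim10-1 mutant grown at permissive 25 °C to find synthetic lethal compounds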
TIM10 conf: growth inhibitors of wild-type TIM10 yeast, confirmation, counter-screen for tim10-1 synthetic lethality project, single concentration, luminescence, S. cerevisiae; actives 63% (n = 4,600); shares compounds with TIM10 inh; inhibition, % at 10 µM; S. cerevisiae tim10 strain growth, BacTiter-Glo luminescence, 24 h;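 active means inhibition of yeast growth at or above a set limit in either of two replicates at 10 µM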; further: this counterscreen used the strain with wild-type TIM10
Of the large screens only hits and unclear results are named; the others gave an inactive call (follow-up assays come after a bar, where shown). Only some compounds are listed: those with a hit (about 4.5% of all), similar ones and a draw of the others. Unless noted, no stated cut-off is given here; in the data, active means inhibition above about 50%; inactive means the rest.

O=S(=O)(Nc1ccc(S(=O)(=O)Nc2ccccc2)cc1)c1ccccc1	none
COc1ccc(CNC(=O)C2CCN(c3cc(C(=O)Nc4cccc(OC)c4)ccn3)CC2)cc1	none
COC(=O)C(=Cc1ccccc1[N+](=O)[O-])C(=O)OC	tim10-1 inh 44, NALP3 yeast inh 51 | NALP3 yeast conf 63 | Casp1-ASC yeast inactive | NALP3 yeast rt inactive | tim10-1 conf inactive
CCn1c2ccccc2c2cc(/C=N/n3cn[nH]c3=S)ccc21	tim10-1 inh 51, TIM10 inh 48, NALP3 yeast inh 68 | NALP3 yeast conf 74 | Casp1-ASC yeast 82 | NALP3 yeast rt 63 | tim10-1 conf 35 | TIM10 conf 49
C/C(=N\NC(=O)c1cccc(Br)c1)c1cccnc1	none
COc1cc(OC)cc(C(=O)Nc2cccc3cccnc23)c1	none
N#C/C(=N/Nc1ccc(OC(F)(F)F)cc1)C(N)=S	SKKanGAS inh 115, tim10-1 inh 48, NALP3 yeast inh 86 | NALP3 yeast conf 97 | tim10-1 conf 57
CN(C)/N=C/c1ccc(Sc2ccc([N+](=O)[O-])cc2[N+](=O)[O-])o1	tim10-1 inh 43, TIM10 inh 40, NALP3 yeast inh 54 | NALP3 yeast conf inactive | tim10-1 conf 44 | TIM10 conf 47
O=C(Nc1cccc(S(=O)(=O)N2CCCC2)c1)c1ccc2ccccc2n1	tim10-1 inh 47, TIM10 inh 43 | NALP3 yeast conf inactive | tim10-1 conf 36 | TIM10 conf 39
Cc1ccc(N(Cc2ccccc2)C(=O)c2cc(S(=O)(=O)N3CCOCC3)ccc2N2CCCC2)cc1	none
O=C(COC(=O)c1cnccn1)Nc1ncc(C(F)(F)F)cc1Cl	none (no result: SKKanGAS inh)
COc1ccc2cc3cc(C(=O)NCCN4CCN(c5ccccc5F)CC4)oc3nc2c1	tim10-1 inh 71, TIM10 inh 79, NALP3 yeast inh 53 | NALP3 yeast conf inactive | tim10-1 conf 63 | TIM10 conf inactive
CN1/C(=C/C(=O)c2cccs2)Sc2ccccc21	TIM10 inh 73, NALP3 yeast inh 78 (no result: PfHsp90 set2) | NALP3 yeast conf 81 | Casp1-ASC yeast 97 | NALP3 yeast rt 93 | TIM10 conf 61
S=C(Nc1ccccc1)N1CCN(C(=S)c2ccccc2)CC1	none
O=C(Nc1ccccc1)N1CCCC(CNS(=O)(=O)Cc2ccccc2)C1 (stereo not given)	none
Cc1ccc(C(=O)c2no[n+]([O-])c2C(=O)c2ccc(C)cc2)cc1	tim10-1 inh 44, PfHsp90 set2 128, NALP3 yeast inh 59 | NALP3 yeast conf 63 | Casp1-ASC yeast 72 | NALP3 yeast rt 52 | tim10-1 conf 60
CCOc1ccc(C2C(C(=O)c3ccco3)=C(O)C(=O)N2CCCn2ccnc2)cc1OC (stereo not given)	none
CCCCOc1ccc(CSCCNC(=S)Nc2ccccc2)cc1	TIM10 inh 42, NALP3 yeast inh 54 | NALP3 yeast conf 60 | Casp1-ASC yeast 62 | NALP3 yeast rt inactive | TIM10 conf inactive
O=C(Nc1cccc(Cl)c1)c1ccc2ncsc2c1	TIM10 inh 50, NALP3 yeast inh 67 | NALP3 yeast conf 86 | Casp1-ASC yeast 81 | NALP3 yeast rt 76 | TIM10 conf 45
Cc1ccccc1-c1cc2c(nn1)-c1ccccc1C2=O	TIM10 inh 44, NALP3 yeast inh 61 | NALP3 yeast conf 55 | Casp1-ASC yeast inactive | NALP3 yeast rt inactive | TIM10 conf 30
O=S1(=O)N=C(N2CCCC2)c2ccccc21	none
O=C(Nc1cccc(S(=O)(=O)N2CCCCC2)c1)c1ccc2ccccc2n1	tim10-1 inh 44, TIM10 inh 41 | NALP3 yeast conf inactive | tim10-1 conf inactive | TIM10 conf inactive
Cn1c2ccccc2c2nnc(SCC(=O)NC3CC3)nc21	none
COc1cc2nc(N3CCNCC3)nc(N)c2cc1OC	none
O=C(Cc1cccs1)NCCc1ccc(Cl)cc1	none
CCOc1ccc(N(C(C)C(=O)NC2CCCCCC2)S(C)(=O)=O)cc1 (stereo not given)	none
CC(C)OCCCn1c(-c2ccco2)nc2nc3ccccc3nc21	none (no result: PfHsp90 set2)
O=S(=O)(Nc1ccc(N=Nc2ccccc2)cc1)c1ccccc1	tim10-1 inh 55, TIM10 inh 42, NALP3 yeast inh 59 | NALP3 yeast conf inactive | tim10-1 conf 51 | TIM10 conf inactive
CCCOc1ccc(C(=O)NNC(=S)NC(=O)c2cccs2)cc1	SKKanGAS inh 74, tim10-1 inh 48, NALP3 yeast inh 56 | NALP3 yeast conf 77 | Casp1-ASC yeast inactive | NALP3 yeast rt 55 | tim10-1 conf inactive
Cn1c(CC(=O)NNC(=O)c2ccccc2[N+](=O)[O-])nc2ccccc21	none (no result: SKKanGAS inh)
Cc1cc(O)cc2c(=O)c3ccccc3sc12	TIM10 inh 60, NALP3 yeast inh 79 | NALP3 yeast conf 92 | Casp1-ASC yeast 54 | NALP3 yeast rt 63 | TIM10 conf 55
COc1cccc(C(C[N+](=O)[O-])c2c(C)[nH]n(-c3ccccc3)c2=O)c1 (stereo not given)	tim10-1 inh 51, TIM10 inh 62, NALP3 yeast inh 52 | NALP3 yeast conf 58 | Casp1-ASC yeast inactive | NALP3 yeast rt inactive | tim10-1 conf 64 | TIM10 conf 89
OCCCc1nc2n(n1)C(c1cccs1)C=C(c1ccc(Br)cc1)N2 (stereo not given)	none (no result: PfHsp90 set2)
C=C1/C(=C\C=C2/CCC[C@]3(C)[C@@H]([C@H](C)CCCC(C)(C)O)CC[C@@H]23)C[C@@H](O)C[C@@H]1O	tim10-1 inh 48, NALP3 yeast inh 57 (no result: PfHsp90 set2) | NALP3 yeast conf 58 | Casp1-ASC yeast 55 | NALP3 yeast rt inactive | tim10-1 conf inactive
